# Test results reported in PubChem BioAssay (NCATS).
# Records with an inconclusive call do not appear. A call without a number means that no potency is given here. Active and inactive are the calls of the source. Unless noted, calls come from the whole dose curve; as a rule, active = well fitted curve in the direction sought with a large enough effect; inconclusive = small, poorly fitted or top-dose-only effect, or another doubt; inactive = no such curve, though single readings can be large; an effect the other way counts as inactive or inconclusive.
# Legend:
# [1] = P-glycoprotein substrates identified in KB-3-1 adenocarcinoma cell line, qHTS therapeutic library screen (AID 1346986);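 note: potency is the fitted concentration of half-maximal effect; potency is for cytotoxicity meaning loss of cell viability; nearly all actives have a fitted effect of over 60% in size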
# Summary of the method: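 KB-3-1 parental cells and P-gp-overexpressing KB-8-5-11 (colchicine omitted during assay) plated at 500 cells/well, dosed in dose-response, incubated 72 h at 37 degree C. CellTiter-Glo luminescence read; KB-8-5-11 also tested with tariquidar.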
# [2] = Primary qHTS for inhibitors of nuclear receptor binding SET domain protein 2 (NSD2) in an isogenic RCH-ACV NSD2 p.E1099K mutant (9B) (AID 1645876); note: potency is the fitted concentration of half-maximal effect; nearly all actives have a fitted effect of over 70% in size
# [3] = Primary qHTS for inhibitors of nuclear receptor binding SET domain protein 2 (NSD2) in an RCH-ACV wild type WT cells (2C) (AID 1645877); note: potency is the fitted concentration of half-maximal effect; nearly all actives have a fitted effect of over 70% in size
# [4] = biological target: Glutathione peroxidase 1 (Homo sapiens) (UniProt P07203); assay: Primary qHTS Assay for Inhibitors of Recombinant Selenoprotein Glutathione Peroxidase 1 (GPX1) (AID 1845191); note: nearly all actives have a fitted effect of over 65% in size
# Summary of the method: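 Recombinant GPX1 (10 nM final) was preincubated with compound for 30 min at room temperature, then reacted with 1 mM GSH, 0.5 mM CHP, 0.5 mM NADPH and 100 nM glutathione reductase; NADPH fluorescence (340/450 nm) was read at 0 and 15 min.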
# [5] = biological target: Alpha-galactosidase (Coffea arabica) (UniProt Q42656); assay: Counterscreen for Glucocerebrosidase Inhibitors: qHTS Assay for Coffee Bean alpha-Galactosidase at pH 4.5 (AID 957)
# Summary of the method: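 AC50 values derive from Hill-equation modeling of concentration-response data, normalized to no-enzyme and full-activity controls. The pH 4.5 citrate assay used 2 nM coffee bean enzyme and 80 uM fluorogenic substrate for 20 min.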
# [6] = biological target: Alpha-galactosidase (Coffea arabica) (UniProt Q42656); assay: Counterscreen for Glucocerebrosidase Inhibitors: qHTS Assay for Coffee Bean alpha-Galactosidase at pH 5.9 (AID 998)
# Summary of the method: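 Green coffee bean enzyme (2 nM final) was incubated with compounds (0.7 nM–77 uM) and 4-methylumbelliferyl alpha-D-galactopyranoside (80 uM) in citrate buffer pH 5.9, 20 min at room temperature. High-pH stop; fluorescence 365/440 nm; AC50 from Hill fits.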
# [7] = High Content Imaging Cell-Based qHTS for Inhibitors of the mTORC1 Signaling Pathway in MEF (Tsc2-/-, p53-/-) Cells (AID 2666);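 note: percent of cells scored positive for phospho-rpS6 Ser235/236 immunostaining by imaging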
# Summary of the method: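 Read-out: % positive cells per well, with thresholds from highest- and lowest-signal wells, based on phospho-rpS6 (Ser235/236) intensity normalized to Hoechst nuclear stain. Cells: Tsc2-/-, p53-/- MEFs carrying empty vector; compound 24 hrs, 37 degree Celsius.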
# [8] = Validation screen for inhibitors of Lassa infection (AID 463096; calls by dose curve)
# [9] = biological target: M-phase phosphoprotein 8 (Homo sapiens) (UniProt Q99549); assay: qHTS Validation Assay for Inhibitors for MPP8 Chromodomain Interactions with Methylated Histone Tails (AID 488949); note: top concentration of the series differs between compounds; nearly all actives have a fitted effect of over 55% in size
# Summary of the method: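 MPP8 (50 nM) was pre-bound to 50 nM biotinylated H3(1-18)K9me3 peptide in PBS pH 7.4 with 0.01% Tween-20. Compounds were then added for 30 min at room temperature, and complex disruption was read by AlphaScreen with streptavidin donor and nickel-chelate acceptor beads.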
# [10] = biological target: Ubiquitin carboxyl-terminal hydrolase 1 (Homo sapiens) (UniProt O94782); assay: Inhibitors of USP1/UAF1: Pilot qHTS (AID 504865);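 note: rhodamine fluorescence freed from ubiquitin-rhodamine substrate followed over time; top concentration of the series differs between compounds; nearly all actives have a fitted effect of over 35% in size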
# Summary of the method: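 USP1/UAF1 complex at 1 nM preincubated 15 min at room temperature with compound, then Ub-Rho substrate added at 150 nM final. Fluorescence (480/540 nm) read kinetically in 50 mM HEPES pH 7.8, 0.5 mM EDTA, 1 mM TCEP, 0.1 mg/ml BSA, 0.01% Tween-20.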
# [11] = HTS Assay for Allosteric Antagonists of the Human D2 Dopamine Receptor: Hit Validation in HTRF (AID 624455);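 note: stable D1 dopamine receptor cell line scored for blocking the D1 response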
# Summary of the method: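 Signal from an HTRF read-out in D1-expressing stable cells gave hit activity as inhibition of the D1 response.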
# [12] = biological target: Arylsulfatase A (Homo sapiens) (UniProt P15289); assay: qHTS screen for enhancers of Arylsulfatase A (ASA1): LOPAC Validation Assay (AID 720538)
# Summary of the method: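 SV40-transformed fibroblasts from an MLD patient (ASA-I179S) were treated with compound for 48 h at 37 C. They were then lysed with 0.5 mM pNCS substrate (final) for 14 h at room temperature and stopped with NaOH; signal read by fluorescence (Ex 525/Em 598 nm), with increase denoting enhanced activity.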
# [13] = biological target: Parathyroid hormone/parathyroid hormone-related peptide receptor (Homo sapiens) (UniProt Q03431); assay: qHTS for PTHR1 Agonists: Optimization Screen against the NCGC LOPAC library (AID 1347079);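 note: GloSensor cAMP luminescence in HEK-293 GP2 cells expressing human PTHR1 with IBMX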
# Summary of the method: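 Compounds were tested across a qHTS titration. PTHR1-expressing GP2 cells report cAMP rises via GloSensor luminescence after 1 hr compound exposure at 37C with IBMX present.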
# [14] = qHTS for Inhibitors of the Functional Ribonucleoprotein Complex (vRNP) of Lassa (LASV) Arenavirus: LASV Primary Screen - GLuc reporter signal (AID 1347082; calls by dose curve; tested in HEK293 reporter line; note: nearly all actives have a fitted effect of over 60% in size; note: potency is the fitted concentration of half-maximal effect)
# [15] = qHTS for Inhibitors of the Functional Ribonucleoprotein Complex (vRNP) of Lassa (LASV) Arenavirus: Viability assay - alamar blue signal for LASV Primary Screen (AID 1347083; calls by dose curve; tested in HEK293 reporter line; note: nearly all actives have a fitted effect of over 80% in size)
# [16] = qHTS for Inhibitors of the Functional Ribonucleoprotein Complex (vRNP) of Lymphocytic Choriomeningitis Arenaviruses (LCMV): Viability assay - alamar blue signal for LCMV Primary Screen (AID 1347085; calls by dose curve; tested in HEK293 reporter line; note: nearly all actives have a fitted effect of over 80% in size)
# [17] = biological target: Nucleoprotein (Lymphocytic choriomeningitis virus (strain Armstrong)) (UniProt P09992); assay: qHTS for Inhibitors of the Functional Ribonucleoprotein Complex (vRNP) of Lymphocytic Choriomeningitis Arenaviruses (LCMV): LCMV Primary Screen - GLuc reporter signal (AID 1347086; calls by dose curve; note: nearly all actives have a fitted effect of over 70% in size)
# [18] = biological target: Luciferin 4-monooxygenase (Photinus pyralis) (UniProt P08659); assay: Biochemical firefly luciferase enzyme assay for NPC (AID 624030);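 note: purified P. pyralis luciferase at 10 nM with luciferin and ATP substrate; nearly all actives have a fitted effect of over 70% in size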
# Summary of the method: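 Counter-screen for direct inhibition of the luciferase enzyme by approved-drug library compounds, run at 10 nM enzyme in 50 mM Tris acetate (final). Luminescence was read within 5 min of enzyme-buffer addition and normalized to PTC124 versus DMSO (0%).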
# astro = assay: Drug repurposing screens with cells derived from glioblastoma tumor samples (AID 1345199); conditions: viability, ATP luminescence, 48 h; series mostly up to 45.9 µM; note: nearly all actives have a fitted effect of over 40% in size; note: potency is the fitted concentration of half-maximal effect
# Summary of the method: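 Four patient lines of CD133+ GBM neurospheres were screened at several concentrations; hits were retested in those lines plus three slower-growing GBM lines, using 48-hour treatment and ATP-based viability.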
# [19] = P-glycoprotein substrates identified in KB-8-5-11 adenocarcinoma cell line, qHTS therapeutic library screen (AID 1346987); note: potency is the fitted concentration of half-maximal effect; nearly all actives have a fitted effect of over 65% in size
# Summary of the method: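 P-gp-mediated resistance screen: KB-8-5-11 cells treated 72 h with compounds in dose-response. CellTiter-Glo viability.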
# [20] = biological target: Catechol O-methyltransferase (Homo sapiens) (UniProt P21964); assay: Confirmatory Screen for Target Class Profiling of Small Molecule Inhibitors of Methyltransferases (AID 1745852; calls by dose curve; note: potency is the fitted concentration of half-maximal effect); conditions: MTase-Glo luminescence, SAH detection, recombinant enzyme; measured here: COMT max response; stronger effect = lower value
# [21] = biological target: Guanidinoacetate N-methyltransferase (Homo sapiens) (UniProt Q14353); assay: as above; conditions: activity change, negative = inhibition: at 57.3 µM (top of the series) unless noted
# [22] = biological target: Nicotinamide N-methyltransferase (Homo sapiens) (UniProt P40261); assay: as above; conditions: MTase-Glo luminescence, SAH detection, recombinant enzyme; measured here: NNMT max response; stronger effect = lower value
# [23] = biological target: Phenylethanolamine N-methyltransferase (Homo sapiens) (UniProt P11086); assay: as above; conditions: MTase-Glo luminescence, SAH detection, recombinant enzyme; measured here: PNMT max response; stronger effect = lower value
# Sequence of Phenylethanolamine N-methyltransferase (Homo sapiens) (P11086 whole entry, looked up): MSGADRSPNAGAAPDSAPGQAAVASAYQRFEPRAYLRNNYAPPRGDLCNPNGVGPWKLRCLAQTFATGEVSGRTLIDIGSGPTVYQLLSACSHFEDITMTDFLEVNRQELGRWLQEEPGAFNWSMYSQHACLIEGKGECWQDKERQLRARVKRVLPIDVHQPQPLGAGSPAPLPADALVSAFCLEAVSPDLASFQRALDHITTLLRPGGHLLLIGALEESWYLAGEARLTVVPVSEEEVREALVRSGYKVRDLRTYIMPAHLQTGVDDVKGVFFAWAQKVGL
# Sequence of Glutathione peroxidase 1 (Homo sapiens) (P07203 whole entry, looked up): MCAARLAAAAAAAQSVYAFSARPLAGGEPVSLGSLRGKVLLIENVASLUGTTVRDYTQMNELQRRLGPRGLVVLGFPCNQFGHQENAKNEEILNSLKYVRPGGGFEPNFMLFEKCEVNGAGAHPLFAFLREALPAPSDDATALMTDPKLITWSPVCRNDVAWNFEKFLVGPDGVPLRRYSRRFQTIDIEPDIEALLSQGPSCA
# Sequence of Alpha-galactosidase (Coffea arabica) (Q42656 whole entry, looked up): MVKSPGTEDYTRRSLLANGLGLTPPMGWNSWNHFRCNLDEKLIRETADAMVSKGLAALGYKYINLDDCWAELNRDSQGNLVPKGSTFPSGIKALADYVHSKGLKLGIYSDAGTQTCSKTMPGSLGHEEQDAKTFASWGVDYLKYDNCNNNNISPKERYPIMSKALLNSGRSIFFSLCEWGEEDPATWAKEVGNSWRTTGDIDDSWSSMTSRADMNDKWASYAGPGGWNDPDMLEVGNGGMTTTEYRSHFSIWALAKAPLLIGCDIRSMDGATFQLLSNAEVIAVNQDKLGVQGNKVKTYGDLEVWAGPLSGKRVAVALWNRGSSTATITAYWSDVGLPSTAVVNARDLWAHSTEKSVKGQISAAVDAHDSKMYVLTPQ
# Sequence of Luciferin 4-monooxygenase (Photinus pyralis) (P08659 whole entry, looked up): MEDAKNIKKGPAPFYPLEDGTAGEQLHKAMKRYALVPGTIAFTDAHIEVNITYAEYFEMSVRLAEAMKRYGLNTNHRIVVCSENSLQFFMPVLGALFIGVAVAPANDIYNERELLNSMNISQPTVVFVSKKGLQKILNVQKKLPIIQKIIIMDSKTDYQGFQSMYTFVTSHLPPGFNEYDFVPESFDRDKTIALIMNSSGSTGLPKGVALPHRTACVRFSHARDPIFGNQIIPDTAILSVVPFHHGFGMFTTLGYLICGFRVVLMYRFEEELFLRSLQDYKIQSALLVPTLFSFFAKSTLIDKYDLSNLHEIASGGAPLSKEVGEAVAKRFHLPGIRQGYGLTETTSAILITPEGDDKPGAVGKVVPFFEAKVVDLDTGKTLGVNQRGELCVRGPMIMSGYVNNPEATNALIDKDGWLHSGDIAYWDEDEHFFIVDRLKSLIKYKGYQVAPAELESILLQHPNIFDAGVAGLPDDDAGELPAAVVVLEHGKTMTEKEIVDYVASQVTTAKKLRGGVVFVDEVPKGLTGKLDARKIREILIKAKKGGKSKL
# Sequence of Catechol O-methyltransferase (Homo sapiens) (P21964 whole entry, looked up): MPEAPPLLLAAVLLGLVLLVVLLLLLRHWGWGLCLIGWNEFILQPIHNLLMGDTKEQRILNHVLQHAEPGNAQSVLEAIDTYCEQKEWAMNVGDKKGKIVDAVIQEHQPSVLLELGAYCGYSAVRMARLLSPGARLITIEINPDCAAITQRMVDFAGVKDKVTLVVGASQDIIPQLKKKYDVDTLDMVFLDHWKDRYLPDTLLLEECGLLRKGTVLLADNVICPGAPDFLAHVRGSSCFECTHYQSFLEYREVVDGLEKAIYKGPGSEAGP
# Sequence of Nucleoprotein (Lymphocytic choriomeningitis virus (strain Armstrong)) (P09992 whole entry, looked up): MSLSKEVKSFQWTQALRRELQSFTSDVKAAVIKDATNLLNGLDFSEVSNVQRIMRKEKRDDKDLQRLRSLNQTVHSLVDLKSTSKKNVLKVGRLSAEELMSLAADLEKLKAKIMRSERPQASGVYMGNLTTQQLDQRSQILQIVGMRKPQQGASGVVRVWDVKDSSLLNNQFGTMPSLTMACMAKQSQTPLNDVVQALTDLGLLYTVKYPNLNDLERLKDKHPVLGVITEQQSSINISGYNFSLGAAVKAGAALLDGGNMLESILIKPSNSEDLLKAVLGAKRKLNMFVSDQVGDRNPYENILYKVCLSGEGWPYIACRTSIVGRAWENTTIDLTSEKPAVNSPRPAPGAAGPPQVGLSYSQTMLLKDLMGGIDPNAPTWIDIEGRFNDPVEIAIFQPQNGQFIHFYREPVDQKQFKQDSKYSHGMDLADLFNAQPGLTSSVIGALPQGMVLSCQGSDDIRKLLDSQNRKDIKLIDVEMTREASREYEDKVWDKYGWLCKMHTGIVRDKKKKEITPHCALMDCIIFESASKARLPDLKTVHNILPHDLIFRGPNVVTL
# Sequence of Arylsulfatase A (Homo sapiens) (P15289 whole entry, looked up): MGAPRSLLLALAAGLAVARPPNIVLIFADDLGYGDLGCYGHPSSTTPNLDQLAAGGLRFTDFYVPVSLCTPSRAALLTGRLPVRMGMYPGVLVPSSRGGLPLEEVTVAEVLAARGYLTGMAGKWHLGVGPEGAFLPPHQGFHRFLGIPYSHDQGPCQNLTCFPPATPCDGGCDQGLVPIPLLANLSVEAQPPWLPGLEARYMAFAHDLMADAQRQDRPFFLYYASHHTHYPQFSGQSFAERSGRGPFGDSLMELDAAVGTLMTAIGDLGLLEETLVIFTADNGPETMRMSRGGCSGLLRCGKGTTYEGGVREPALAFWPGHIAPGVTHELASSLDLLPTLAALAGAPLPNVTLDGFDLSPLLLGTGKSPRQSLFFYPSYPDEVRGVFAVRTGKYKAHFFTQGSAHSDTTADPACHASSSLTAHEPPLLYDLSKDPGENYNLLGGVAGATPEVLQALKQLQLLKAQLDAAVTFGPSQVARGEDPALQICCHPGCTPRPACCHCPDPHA
# Sequence of M-phase phosphoprotein 8 (Homo sapiens) (Q99549 whole entry, looked up): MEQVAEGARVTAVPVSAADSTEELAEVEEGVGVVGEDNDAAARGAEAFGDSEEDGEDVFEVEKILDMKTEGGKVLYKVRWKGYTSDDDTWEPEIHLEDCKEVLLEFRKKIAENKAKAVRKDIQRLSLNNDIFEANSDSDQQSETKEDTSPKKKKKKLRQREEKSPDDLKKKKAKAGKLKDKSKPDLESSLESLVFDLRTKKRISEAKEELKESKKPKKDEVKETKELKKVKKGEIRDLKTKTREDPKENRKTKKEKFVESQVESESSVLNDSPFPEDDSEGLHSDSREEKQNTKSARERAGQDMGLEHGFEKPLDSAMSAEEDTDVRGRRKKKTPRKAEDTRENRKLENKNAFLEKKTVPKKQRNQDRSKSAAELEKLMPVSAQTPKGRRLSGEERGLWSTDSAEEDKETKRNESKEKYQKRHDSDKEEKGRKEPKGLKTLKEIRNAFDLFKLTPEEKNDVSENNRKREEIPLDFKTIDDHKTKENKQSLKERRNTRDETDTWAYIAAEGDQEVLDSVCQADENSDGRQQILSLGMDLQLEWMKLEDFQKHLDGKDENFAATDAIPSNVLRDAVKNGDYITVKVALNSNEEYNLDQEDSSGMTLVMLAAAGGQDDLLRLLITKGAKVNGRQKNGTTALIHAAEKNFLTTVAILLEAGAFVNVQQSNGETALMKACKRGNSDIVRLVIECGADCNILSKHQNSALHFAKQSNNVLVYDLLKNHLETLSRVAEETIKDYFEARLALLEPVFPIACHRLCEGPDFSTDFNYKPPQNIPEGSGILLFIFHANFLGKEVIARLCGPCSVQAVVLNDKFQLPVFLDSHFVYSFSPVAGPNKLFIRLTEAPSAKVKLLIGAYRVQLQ
# Sequence of Parathyroid hormone/parathyroid hormone-related peptide receptor (Homo sapiens) (Q03431 whole entry, looked up): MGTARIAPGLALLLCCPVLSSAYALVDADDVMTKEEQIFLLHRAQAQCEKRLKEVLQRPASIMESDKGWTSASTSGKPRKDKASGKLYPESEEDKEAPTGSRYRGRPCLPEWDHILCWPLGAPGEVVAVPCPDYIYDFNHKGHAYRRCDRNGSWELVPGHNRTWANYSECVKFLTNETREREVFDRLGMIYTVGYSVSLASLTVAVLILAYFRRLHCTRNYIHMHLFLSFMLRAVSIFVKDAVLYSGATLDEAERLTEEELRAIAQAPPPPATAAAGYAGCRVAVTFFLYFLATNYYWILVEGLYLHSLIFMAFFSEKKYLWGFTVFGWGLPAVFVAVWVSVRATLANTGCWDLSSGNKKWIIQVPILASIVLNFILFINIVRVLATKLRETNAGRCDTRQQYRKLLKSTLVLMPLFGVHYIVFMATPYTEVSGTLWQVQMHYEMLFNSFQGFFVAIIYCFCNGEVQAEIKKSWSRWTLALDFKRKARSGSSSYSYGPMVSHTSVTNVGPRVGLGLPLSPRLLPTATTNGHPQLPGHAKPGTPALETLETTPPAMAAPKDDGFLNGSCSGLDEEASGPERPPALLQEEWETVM
# Sequence of Ubiquitin carboxyl-terminal hydrolase 1 (Homo sapiens) (O94782 whole entry, looked up): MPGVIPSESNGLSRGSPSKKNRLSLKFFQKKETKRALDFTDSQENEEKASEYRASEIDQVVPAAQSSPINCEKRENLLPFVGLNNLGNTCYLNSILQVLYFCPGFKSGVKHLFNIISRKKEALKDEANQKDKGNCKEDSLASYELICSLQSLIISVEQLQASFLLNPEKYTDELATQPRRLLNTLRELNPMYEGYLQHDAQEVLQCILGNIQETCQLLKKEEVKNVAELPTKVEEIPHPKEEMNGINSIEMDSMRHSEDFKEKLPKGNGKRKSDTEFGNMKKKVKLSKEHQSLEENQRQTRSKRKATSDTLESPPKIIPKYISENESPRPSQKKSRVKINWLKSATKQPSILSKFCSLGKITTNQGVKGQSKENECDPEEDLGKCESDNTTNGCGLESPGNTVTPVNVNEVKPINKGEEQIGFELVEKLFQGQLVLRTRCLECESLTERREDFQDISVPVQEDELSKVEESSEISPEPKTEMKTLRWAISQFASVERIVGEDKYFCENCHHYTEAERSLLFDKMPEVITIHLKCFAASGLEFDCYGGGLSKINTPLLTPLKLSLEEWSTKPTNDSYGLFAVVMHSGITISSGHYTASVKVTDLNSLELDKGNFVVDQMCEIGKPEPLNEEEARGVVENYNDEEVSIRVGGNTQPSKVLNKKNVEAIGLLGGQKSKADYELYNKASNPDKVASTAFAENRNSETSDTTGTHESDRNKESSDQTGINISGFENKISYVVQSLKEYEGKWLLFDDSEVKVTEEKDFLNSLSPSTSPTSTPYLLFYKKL
smiles,measurement,setting,value
COC[C@@H]1OC(=O)/C(=C\N(C)CCCN(C)C)C2=C(O)C(=O)C3=C([C@@H](OC(C)=O)C[C@@]4(C)[C@@H]3CC[C@@H]4O)[C@@]21C,Potency,[1],13000 nM (active)
same,Potency,[2],2590 nM (active)
same,Potency,[3],2590 nM (active)
same,Potency,[4],inactive
C1CCc2nnnn2CC1,outcome,[5],inactive
same,outcome,[6],inactive
same,Potency,[7],inactive
same,Potency,[8],inactive
same,Potency,[9],inactive
same,Potency,[10],inactive
same,outcome,[11],inactive
same,Potency,[12],inactive
same,outcome,[13],inactive
same,Potency,[14],inactive
same,Potency,[15],inactive
same,Potency,[16],inactive
same,Potency,[17],inactive
CC[C@@H](O)C(C[C@@H](C)N(C)C)(c1ccccc1)c1ccccc1,Potency,[18],inactive
same,Potency,astro,inactive
COc1cc2c(ccc3c4cc(OC)c(OC)cc4c[n+](C)c23)cc1O,Potency,[14],inactive
CC1Oc2cc3c(-c4c(O)cc(O)c5c(O)c6c(cc45)OC(C)C(C)C6=O)c(O)cc(O)c3c(O)c2C(=O)C1C (configuration not stated),Potency,[1],5800 nM (active)
same,Potency,[19],8200 nM (active)
same,Potency,[2],1300 nM (active)
same,Potency,[3],1160 nM (active)
same,activity,[20],-48.2%
same,Potency,[21],24100 nM (active)
same,activity,[22],-21.1%
same,activity,[23],-60.9%
same,Potency,[4],inactive
CC(=O)O[C@H]1C[C@H](O[C@H]2[C@@H](O)C[C@H](O[C@H]3[C@@H](O)C[C@H](OC4CC[C@@]5(C)C(CC[C@@H]6[C@@H]5CC[C@]5(C)[C@@H](C7=CC(=O)OC7)[C@@H](O)C[C@]65O)C4)O[C@@H]3C)O[C@@H]2C)O[C@H](C)[C@H]1O[C@@H]1O[C@H](CO)[C@@H](O)[C@H](O)[C@H]1O (some centres not stated),Potency,[19],1300 nM (active)
same,Potency,[14],794 nM (active)
same,Potency,astro,708 nM (active)
